# Data published in PubChem BioAssay (NCATS).
# Results filed as inconclusive are left out. Calls of active or inactive are those of the source. Calls follow the shape of the dose curve; as a rule, active = well fitted inhibition curve with a large enough effect; inconclusive = small, poorly fitted or top-dose-only effect; inactive = no such curve, though single readings can be large or run the other way.
# Assay: S16 Schwann cell PMP22 intronic element firefly luciferase assay (AID 624032); also: nearly all actives have a fitted effect of over 30% in size
# Details: S16 rat Schwann cells, PMP22 element FLuc, 24 h; series mostly up to 57.5 µM; activity change, negative = inhibition: at the top concentration
# Excerpt: Charcot-Marie-Tooth-Association [CMTA]
# National Center for Advancing Translational Sciences [NCATS]
# Charcot-Marie-Tooth (CMT) disease was first characterized by Jean-Martin Charcot and Pierre Marie in France and, independently, by Howard Henry Tooth in England in 1886. CMT is one of the most common inherited neurological diseases, affecting approximately 1 in 2,500 Americans. […] The most prevalent type of CMT is known as CMT1A and caused by a duplication of the PMP22 gene which leads to over-expression of this protein. PMP22 is a glycosylated intrinsic membrane protein accounting for 2-5% of the myelin protein content, and its over-expression results in demyelination and subsequently axonal loss.
# A pair of cellular transcription-based assays was developed in the S16 rat Schwann cell lines (Hai, M., et al., 2002) stably transfected with orthogonal reporters - firefly luciferase (Fluc) and beta-lactamase (beta-Lac) - whose expression is driven by an intronic regulatory element of the PMP22 gene (Jones, E.A., et al., 2011) to recapitulate endogenous expression of PMP22. The current assay employs Fluc to report on PMP22 expression. A comprehensive library of approved drugs, the NCGC Pharmaceutical Collection (Huang, R., et al., 2011), was screened in the cross-validating platform of the orthogonal reporter assays to identify drug modulators inhibitory towards PMP22 expression.
# A set of counter-screens was devised to address non-specific activity of the library. An ATP-dependent CellTiter-Glo assay (developed by Promega Corp) was utilized to control cell viability. In addition, biochemical Fluc enzyme assay was performed to assess direct inhibition of the Fluc enzymatic activity.
# Hai, M., Muja, N., DeVries, G.H., Quarles, R.H. and Patel, P.I. Comparative analysis of Schwann cell lines as model systems for myelin gene transcription studies. J Neurosci Res, 2002. 69(4): pp 497-508
# Huang, R., Southall, N., Wang, Y., Yasgar A., Shinn P., Jadhav, A. , Nguyen, D.-T. and Austin, C.P., The NCGC pharmaceutical collection: a comprehensive resource of clinically approved drugs enabling repurposing and chemical genomics. Sci Transl Med, 2011. 3(80): p. 80ps16.
# S16 Schwann cell PMP22 intronic element firefly luciferase assay
# The FLuc-expressing S16 cells were seeded in white solid 1536-well plates at between 500-750 cells/4uL in DMEM medium containing 10% FBS, w/o phenol red. After overnight incubation at 37 degree Celsius/5% C02, 23 nL of compounds or DMSO were delivered to each well using a pin tool, followed by 24h-incubation at 37 degree Celsius/5% C02. Then 4 uL ONE-Glo luminescent substrate mix (Promega) was added to each well. Luminescence was measured on a ViewLux plate reader (Perkin Elmer). The % activity was determined by normalizing to the average readings of PTC124 (a positive control) - treated cells relative to DMSO-treated cells (0% Activity). The concentration-effect curves were then classified based on curve quality (r2), response magnitude and degree of measured activity.
# Potency is read from the fitted curve at half-maximal effect.
SMILES,"activity change, negative = inhibition",Potency
CCc1oc2ccccc2c1C(=O)c1cc(Br)c(O)c(Br)c1,-7.21% (inactive),–
O=C(NCCc1c[nH]c2ccccc12)c1cccnc1,48.3% (inactive),–
CCN1/C(=C/C=C/c2sc3ccccc3[n+]2CC)Sc2ccccc21,–,2.03 µM (active)
CC(=O)Nc1ncc([N+](=O)[O-])s1,-6.24% (inactive),–
NCc1ccccc1Sc1ccccc1CO,-26.5% (inactive),–
Cc1c[nH]c2ccccc12,0.129% (inactive),–
CNCCc1ccccn1,7.86% [at 25.7 µM] (inactive),–
Cc1ccc(O)c([C@H](CCN(C(C)C)C(C)C)c2ccccc2)c1,7.99% (inactive),–
COc1ccc(/C=N/NC(=O)c2ccncc2)cc1OC,-11.4% (inactive),–
CN(Cc1ccc(C(C)(C)C)cc1)Cc1cccc2ccccc12,0.816% (inactive),–
CC[N+](C)(CC)CCOC(=O)C(O)(c1ccccc1)C1CCCCC1 (stereo not given),12.5% (inactive),–
CC(C)NCC(O)c1ccc2ccccc2c1 (stereo not given),-6.31% (inactive),–
Cc1nc(-c2ccc(Cl)cc2)oc1COC(C)(C)C(=O)O,30.8% (inactive),–
CCCCCCCCCCCCCC(=O)OC(C)C,-24.2% (inactive),–
CN1CCN(c2c(F)cc3c(=O)c(C(=O)O)cn4c3c2SCC4)CC1,8.13% (inactive),–
CN1CCN(c2cc3c(cc2F)c(=O)c(C(=O)O)cn3-c2ccc(F)cc2)CC1,7.33% (inactive),–
O=C(CCN1CCN2CCCC2C1)N1c2ccccc2Sc2ccc(Cl)cc21 (stereo not given),-12.4% (inactive),–
OC(C#CCN1CCCC1)(c1ccccc1)c1ccccc1,0.944% (inactive),–
Cc1cc(-c2ccccc2)nnc1NCCN1CCOCC1,88% (inactive),–
NCCNC(=O)c1ccc(Cl)cn1,-13.5% (inactive),–

SMILES,"activity change, negative = inhibition",Potency
CC(=O)Nc1ccc(OC(=O)c2ccccc2OC(C)=O)cc1,–,32.2 µM (active)
O=S(=O)(O)c1ccc(O)cc1,9.73% (inactive),–
NS(=O)(=O)c1ccc(Cl)c(S(N)(=O)=O)c1,-9.54% (inactive),–
COc1ccc(CN(CCN(C)C)c2ncccn2)cc1,19.5% (inactive),–
Cc1cc(C)cc(OCC2CNC(=O)O2)c1 (stereo not given),-0.641% (inactive),–
CN(C)CCOC(c1ccc(Cl)cc1)c1ccccn1 (stereo not given),18.1% (inactive),–
CCC(C(=O)OCCOCCN(CC)CC)c1ccccc1 (stereo not given),-5.25% (inactive),–
Nc1ccc(S(=O)(=O)NCc2ccccc2)cc1,-0.465% (inactive),–
CCNC(=O)/C=C/c1cccc(Br)c1,62.7% (inactive),–
CCN(CC)CCOc1ccc2c(c1)C(=O)c1cc(OCCN(CC)CC)ccc1-2,–,8.09 µM (active)
CCCc1ncc(C[n+]2ccccc2C)c(N)n1,3.83% [at 25.7 µM] (inactive),–
C=C[C@@]1(C)CC(=O)[C@]2(O)[C@@]3(C)[C@@H](O)CCC(C)(C)[C@@H]3[C@H](O)[C@H](OC(C)=O)[C@@]2(C)O1,–,0.361 µM (active)
CCCCCCCC/C=C\CCCCCCCCN,41.9% (inactive),–
O=C(O)CCc1nc2ccccc2[nH]1,7.72% (inactive),–
CCOc1ccccc1C(N)=O,-6.39% (inactive),–
O=C(c1ccc(F)cc1)C1CCN(CCn2c(=S)[nH]c3ccccc3c2=O)CC1,-7.4% (inactive),–
NC(N)=NCc1cccc(I)c1,-23% (inactive),–
O=C1C(CCS(=O)c2ccccc2)C(=O)N(c2ccccc2)N1c1ccccc1 (stereo not given),-3.93% [at 25.7 µM] (inactive),–
C/C=C/C=N/NC(=O)c1ccncc1,-24.8% (inactive),–
CC(C)(C)NC[C@H](O)COc1cccc2c1CCCC2=O,21.4% [at 25.7 µM] (inactive),–
